From article PMC7862700, “An all-to-all approach to the identification of sequence-specific readers for epigenetic DNA modifications on cytosine” come the findings set out here.

Holding throughout (assay): DAPPL (digital affinity profiling via proximity ligation, sequencing); 10 mM Tris-HCl pH 7.5, 50 mM NaCl, 1 mM DTT, 4% glycerol, room temperature, 30 min; GST-TFs on glutathione beads, 16-mer random dsDNA library, 0.1% formaldehyde crosslink after washing; high values mean tight binding
Common to all, as to conditions: protein: recombinant; tags: N-terminal GST; dsDNA, one strand shown

Assay [1] has as its target T1, FLI1 (Homo sapiens, UniProt Q01543 1-452).
T1 sequence: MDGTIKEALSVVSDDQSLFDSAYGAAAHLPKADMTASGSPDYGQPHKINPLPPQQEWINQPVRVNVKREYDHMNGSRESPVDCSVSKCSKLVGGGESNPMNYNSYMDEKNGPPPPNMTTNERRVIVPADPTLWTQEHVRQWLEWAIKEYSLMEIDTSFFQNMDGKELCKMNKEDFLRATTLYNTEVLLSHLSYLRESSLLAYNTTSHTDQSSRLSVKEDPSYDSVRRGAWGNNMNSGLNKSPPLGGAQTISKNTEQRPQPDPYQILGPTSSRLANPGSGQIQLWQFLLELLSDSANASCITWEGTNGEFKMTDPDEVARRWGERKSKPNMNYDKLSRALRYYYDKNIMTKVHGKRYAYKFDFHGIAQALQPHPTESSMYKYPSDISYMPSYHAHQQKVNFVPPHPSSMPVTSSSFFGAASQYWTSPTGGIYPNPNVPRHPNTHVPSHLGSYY
In outline: (§1)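 Human transcription factors fused to GST were expressed in yeast, captured on glutathione beads, given DNA barcodes and pooled with a GST-only negative control. Pools were incubated with 200 nmole of a 16-mer random double-stranded DNA library in Tris/NaCl/DTT/glycerol buffer at room temperature for 30 min. They were then washed, crosslinked with 0.1% formaldehyde, proximity-ligated (BsaI/T4 ligase, 1 h, 37 °C), PCR-amplified and sequenced on an Illumina NextSeq500. Binding signal is each 6-mer's read frequency for a factor divided by its frequency for the GST control.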

Assay [2] concerns the target T2, ELK1 (Homo sapiens, UniProt P19419 1-428).
T2 sequence: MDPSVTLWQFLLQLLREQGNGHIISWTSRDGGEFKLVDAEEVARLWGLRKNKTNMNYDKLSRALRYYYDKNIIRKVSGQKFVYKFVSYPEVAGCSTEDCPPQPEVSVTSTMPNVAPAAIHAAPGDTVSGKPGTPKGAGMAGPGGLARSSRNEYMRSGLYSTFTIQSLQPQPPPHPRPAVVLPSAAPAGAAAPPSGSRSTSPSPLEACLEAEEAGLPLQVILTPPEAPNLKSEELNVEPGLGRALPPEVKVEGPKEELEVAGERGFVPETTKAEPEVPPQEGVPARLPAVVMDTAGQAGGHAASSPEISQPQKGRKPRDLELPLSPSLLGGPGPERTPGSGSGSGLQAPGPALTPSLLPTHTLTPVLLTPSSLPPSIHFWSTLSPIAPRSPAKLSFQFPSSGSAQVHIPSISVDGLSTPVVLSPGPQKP
In outline:
as §1

In assay [3] the target is T3, GABPA (Homo sapiens, UniProt Q06546 1-454).
T3 sequence: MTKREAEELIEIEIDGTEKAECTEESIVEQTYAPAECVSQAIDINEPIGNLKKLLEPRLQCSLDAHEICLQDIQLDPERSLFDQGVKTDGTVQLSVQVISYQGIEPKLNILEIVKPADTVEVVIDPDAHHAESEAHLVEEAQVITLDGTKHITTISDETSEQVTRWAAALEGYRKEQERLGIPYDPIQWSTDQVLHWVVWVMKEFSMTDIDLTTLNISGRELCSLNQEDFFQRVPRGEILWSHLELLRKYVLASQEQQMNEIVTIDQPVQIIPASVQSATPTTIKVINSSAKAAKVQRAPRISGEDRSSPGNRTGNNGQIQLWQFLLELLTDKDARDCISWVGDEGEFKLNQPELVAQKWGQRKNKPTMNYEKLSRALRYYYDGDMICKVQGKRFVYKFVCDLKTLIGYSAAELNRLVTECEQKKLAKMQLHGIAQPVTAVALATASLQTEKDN
The gist of the method:
as §1

Assay [4] concerns the target T4, ELK4 (Homo sapiens, UniProt P28324-2 1-405).
T4 sequence: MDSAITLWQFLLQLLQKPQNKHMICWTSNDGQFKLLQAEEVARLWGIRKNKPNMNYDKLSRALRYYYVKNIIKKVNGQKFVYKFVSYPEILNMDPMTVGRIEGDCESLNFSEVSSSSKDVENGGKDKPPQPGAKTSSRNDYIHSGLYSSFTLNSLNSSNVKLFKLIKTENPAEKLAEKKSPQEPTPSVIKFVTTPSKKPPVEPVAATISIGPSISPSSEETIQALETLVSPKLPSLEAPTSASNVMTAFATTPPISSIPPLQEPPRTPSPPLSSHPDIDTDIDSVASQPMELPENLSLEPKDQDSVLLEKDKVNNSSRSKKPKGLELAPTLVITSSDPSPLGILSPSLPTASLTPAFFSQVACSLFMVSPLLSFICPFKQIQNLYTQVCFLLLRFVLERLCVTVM
The gist of the method:
as §1

The target in assay [5] is T5, ERF (Homo sapiens, UniProt P50548 1-548).
T5 sequence: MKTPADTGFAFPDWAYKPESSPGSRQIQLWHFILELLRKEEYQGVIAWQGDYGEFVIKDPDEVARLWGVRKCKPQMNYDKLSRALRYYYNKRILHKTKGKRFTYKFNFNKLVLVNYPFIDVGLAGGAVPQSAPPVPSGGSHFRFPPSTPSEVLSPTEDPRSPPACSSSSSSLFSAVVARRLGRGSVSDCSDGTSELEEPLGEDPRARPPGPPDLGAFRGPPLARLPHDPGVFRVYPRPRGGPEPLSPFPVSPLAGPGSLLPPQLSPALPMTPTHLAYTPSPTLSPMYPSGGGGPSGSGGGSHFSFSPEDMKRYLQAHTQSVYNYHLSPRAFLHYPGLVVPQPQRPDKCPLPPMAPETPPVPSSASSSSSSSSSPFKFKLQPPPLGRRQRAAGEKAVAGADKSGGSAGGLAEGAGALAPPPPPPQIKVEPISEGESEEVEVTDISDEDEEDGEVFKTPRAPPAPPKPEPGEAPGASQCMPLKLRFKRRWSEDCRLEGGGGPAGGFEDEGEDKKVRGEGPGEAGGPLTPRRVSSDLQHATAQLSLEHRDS
In outline: as §1

Assay [6] addresses T6, ETV3L (Homo sapiens, UniProt Q6ZN32 1-361).
T6 sequence: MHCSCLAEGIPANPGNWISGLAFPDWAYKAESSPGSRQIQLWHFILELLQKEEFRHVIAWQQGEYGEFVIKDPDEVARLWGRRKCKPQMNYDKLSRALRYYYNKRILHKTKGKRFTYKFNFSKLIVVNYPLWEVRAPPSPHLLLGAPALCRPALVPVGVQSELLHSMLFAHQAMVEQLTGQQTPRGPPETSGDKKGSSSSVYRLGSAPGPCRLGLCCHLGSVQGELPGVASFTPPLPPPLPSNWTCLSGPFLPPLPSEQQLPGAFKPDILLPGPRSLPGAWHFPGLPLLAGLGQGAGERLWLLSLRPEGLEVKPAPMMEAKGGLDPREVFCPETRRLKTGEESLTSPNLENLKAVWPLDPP
The gist of the method: as §1

The target in assay [7] is T7, ETV7 (Homo sapiens, UniProt Q9Y603 1-341).
T7 sequence: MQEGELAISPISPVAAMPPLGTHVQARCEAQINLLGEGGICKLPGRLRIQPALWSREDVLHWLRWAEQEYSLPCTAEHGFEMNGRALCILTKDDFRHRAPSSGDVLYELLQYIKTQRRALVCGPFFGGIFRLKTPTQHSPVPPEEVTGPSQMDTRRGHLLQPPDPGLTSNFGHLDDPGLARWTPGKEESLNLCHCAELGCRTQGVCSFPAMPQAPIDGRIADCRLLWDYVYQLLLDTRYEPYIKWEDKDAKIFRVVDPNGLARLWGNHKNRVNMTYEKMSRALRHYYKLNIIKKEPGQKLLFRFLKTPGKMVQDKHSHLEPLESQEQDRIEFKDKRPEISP
In outline: as §1

Assay [8] deals with ELF1 (Homo sapiens, UniProt P32519 1-619). In outline: as §1
Assay [9] concerns the target T8, ELK3 (Homo sapiens, UniProt P41970 1-407).
T8 sequence: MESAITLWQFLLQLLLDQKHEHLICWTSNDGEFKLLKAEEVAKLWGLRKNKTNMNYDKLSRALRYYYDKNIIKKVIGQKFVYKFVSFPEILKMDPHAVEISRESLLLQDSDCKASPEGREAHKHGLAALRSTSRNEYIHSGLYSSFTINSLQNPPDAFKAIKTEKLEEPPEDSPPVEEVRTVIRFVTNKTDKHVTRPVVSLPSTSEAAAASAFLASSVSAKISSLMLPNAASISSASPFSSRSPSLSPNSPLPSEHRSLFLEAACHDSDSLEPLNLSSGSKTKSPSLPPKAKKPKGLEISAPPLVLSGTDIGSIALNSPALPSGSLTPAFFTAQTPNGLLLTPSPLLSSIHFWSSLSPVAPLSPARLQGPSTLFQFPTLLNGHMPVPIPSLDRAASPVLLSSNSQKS
The gist of the method: as §1

For assay [10], the target named is T9, ETV2 (Homo sapiens, UniProt O00321 1-342).
T9 sequence: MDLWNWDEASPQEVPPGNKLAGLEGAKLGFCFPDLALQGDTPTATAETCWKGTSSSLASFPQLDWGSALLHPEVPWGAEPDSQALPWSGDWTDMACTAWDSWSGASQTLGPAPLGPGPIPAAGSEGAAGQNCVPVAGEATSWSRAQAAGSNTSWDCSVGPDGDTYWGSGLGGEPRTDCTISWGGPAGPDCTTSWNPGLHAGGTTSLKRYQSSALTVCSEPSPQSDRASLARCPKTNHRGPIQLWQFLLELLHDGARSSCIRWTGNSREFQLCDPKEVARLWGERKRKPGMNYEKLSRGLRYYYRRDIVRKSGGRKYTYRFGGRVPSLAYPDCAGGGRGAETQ
The gist of the method: as §1

Assay [11] addresses T10, ETV3 (Homo sapiens, UniProt P41162-2 1-143).
T10 sequence: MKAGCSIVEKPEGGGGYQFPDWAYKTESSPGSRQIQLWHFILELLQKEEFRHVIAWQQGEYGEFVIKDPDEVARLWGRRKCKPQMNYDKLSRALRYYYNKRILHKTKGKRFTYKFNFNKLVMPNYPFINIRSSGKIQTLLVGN
The gist of the method:
as §1

Assay [12] concerns the target ETV6 (Homo sapiens, UniProt P41212 1-452). The gist of the method:
as §1

ELF1, sequence (P32519 whole entry): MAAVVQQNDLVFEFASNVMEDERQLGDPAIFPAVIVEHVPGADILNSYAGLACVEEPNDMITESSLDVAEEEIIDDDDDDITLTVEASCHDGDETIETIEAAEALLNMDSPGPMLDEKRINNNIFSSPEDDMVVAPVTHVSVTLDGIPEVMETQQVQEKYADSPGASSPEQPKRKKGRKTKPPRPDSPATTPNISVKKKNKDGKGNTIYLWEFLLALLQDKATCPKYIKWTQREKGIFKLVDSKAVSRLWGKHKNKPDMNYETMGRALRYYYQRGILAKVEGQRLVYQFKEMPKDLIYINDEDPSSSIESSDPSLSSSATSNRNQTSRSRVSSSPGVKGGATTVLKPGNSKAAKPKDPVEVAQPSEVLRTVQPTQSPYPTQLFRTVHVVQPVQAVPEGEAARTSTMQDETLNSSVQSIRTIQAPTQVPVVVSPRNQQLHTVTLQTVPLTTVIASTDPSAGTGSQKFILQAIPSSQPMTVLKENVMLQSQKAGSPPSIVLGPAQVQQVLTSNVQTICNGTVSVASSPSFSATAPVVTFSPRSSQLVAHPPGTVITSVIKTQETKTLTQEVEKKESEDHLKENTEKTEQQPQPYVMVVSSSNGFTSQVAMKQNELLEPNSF
ETV6, sequence (P41212 whole entry): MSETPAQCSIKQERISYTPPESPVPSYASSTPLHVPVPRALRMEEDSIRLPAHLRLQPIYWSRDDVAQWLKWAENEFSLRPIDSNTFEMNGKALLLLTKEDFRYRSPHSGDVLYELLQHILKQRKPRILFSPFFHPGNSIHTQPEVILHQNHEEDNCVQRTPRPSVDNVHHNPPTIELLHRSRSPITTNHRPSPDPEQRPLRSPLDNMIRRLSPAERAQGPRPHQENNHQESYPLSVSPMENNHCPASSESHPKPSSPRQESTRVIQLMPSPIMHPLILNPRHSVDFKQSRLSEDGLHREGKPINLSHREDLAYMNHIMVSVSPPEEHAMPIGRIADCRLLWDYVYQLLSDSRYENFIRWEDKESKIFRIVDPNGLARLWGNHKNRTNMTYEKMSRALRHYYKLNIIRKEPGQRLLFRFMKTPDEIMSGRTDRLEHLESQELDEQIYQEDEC

As for CATTGA, the binding signal in assay [1] is 1.06 fold enrichment (6-mer frequency, TF over GST control); in assay [2], 1.05 fold enrichment (6-mer frequency, TF over GST control); in assay [3], 1 fold enrichment (6-mer frequency, TF over GST control); in [4], 1.11 fold enrichment (6-mer frequency, TF over GST control); in [5] it was 1 fold enrichment (6-mer frequency, TF over GST control); in [6], 1.01 fold enrichment (6-mer frequency, TF over GST control). The binding signal in assay [7] was 1.01 fold enrichment (6-mer frequency, TF over GST control).
On to GACACT, for which the binding signal in [1] is 1.01 fold enrichment (6-mer frequency, TF over GST control); in [2] it was 1.02 fold enrichment (6-mer frequency, TF over GST control); in [8] it was 1.03 fold enrichment (6-mer frequency, TF over GST control); in assay [9] it was 1.06 fold enrichment (6-mer frequency, TF over GST control); in assay [4] it was 1.05 fold enrichment (6-mer frequency, TF over GST control); in assay [10], 1.1 fold enrichment (6-mer frequency, TF over GST control). Besides, the binding signal in [6] was 1.08 fold enrichment (6-mer frequency, TF over GST control); in assay [7] it was 1.04 fold enrichment (6-mer frequency, TF over GST control); in assay [11], 1.03 fold enrichment (6-mer frequency, TF over GST control); in assay [12], 1.13 fold enrichment (6-mer frequency, TF over GST control).
